Experimental data from PubChem BioAssay (NCATS).
Where “and” joins values, the source holds several entries; their conditions need not be identical. Identical values can stand only once. Records with an inconclusive call do not appear. Entries that show only a call come without a potency. Some structures have more than one record in an assay (separate samples or runs), and their calls can disagree. Calls of active or inactive are those of the source. Unless noted, calls come from the whole dose curve.

Assays:
[1] = Primary qHTS for Huh7 cytotoxicity: counterscreen for inhibitors of MERS-S pseudotyped particle cell entry (AID 1479147); details: outcome: dose series up to 57.1 µM unless noted
[2] = Primary qHTS for Vero E6 cytotoxicity: counterscreen for inhibitors of SARS-S pseudo-typed particle cell entry (AID 1479150); details: outcome: dose series up to 57.1 µM unless noted; note: potency is the fitted concentration of half-maximal effect
[3] = Cytotoxicity counterscreen for inhibitors of SARS-CoV-2 cell entry (AID 1645845); details: outcome: dose series up to 57.1 µM unless noted; note: nearly all actives have a fitted effect of over 50% in size; note: potency is the fitted concentration of half-maximal effect
Procedure, shortened: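 48 h compound treatment (after 1 h preincubation), HEK293-ACE2 cells, 37 C/5% CO2; ATP luminescence endpoint; normalized to cell wells and media blanks.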

[4] = Confirmatory qHTS to identify inhibitors of SARS-CoV-2 cell entry (AID 1645844); note: potency is the fitted concentration of half-maximal effect; nearly all actives have a fitted effect of over 45% in size
Procedure, shortened: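 Luminescence from a luciferase reporter, read 48 hr after pseudotyped-particle addition, gives entry signal, normalised to spike-bearing PP wells and bald PP lacking fusion protein wells. Cells are Expi293F stably expressing human ACE2, compound-pretreated 1 hr.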

[5] = Primary qHTS to identify inhibitors of SARS-CoV-2 cell entry (AID 1645846); details: SARS-CoV-2 pseudovirus cell entry assay, luminescence; activity change, negative = inhibition: at 57.1 µM (top of the series) unless noted; note: nearly all actives have a fitted effect of over 45% in size; note: potency is the fitted concentration of half-maximal effect
Procedure, shortened: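 HEK293 cells stably expressing human ACE2, pre-treated 1 h with compound, then infected with MLV particles pseudotyped with Wuhan-Hu-1 spike (C-terminal 19-aa truncation). Luciferase luminescence after 48 h at 37 °C, normalised to spike PP and bald PP.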

[6] = VSVG counterscreen qHTS to identify inhibitors of SARS-CoV-2 cell entry (AID 1645847); note: nearly all actives have a fitted effect of over 65% in size; note: potency is the fitted concentration of half-maximal effect
Procedure, shortened: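 HEK293-ACE2 cells (Expi293F, human ACE2) pretreated 1 h with compound, then infected with MLV-based VSV-G pseudotyped particles for 48 h at 37 C; luciferase luminescence normalized to VSV-G PP and bald PP wells.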

[7] = Confirmatory qHTS for VERO E6 Cytotoxicity Assay: Counterscreen for SARS-CoV-2 CPE Assay (AID 1508605); note: nearly all actives have a fitted effect of over 60% in size; note: potency is the fitted concentration of half-maximal effect
[8] = qHTS Assay for Identifying Gametocytocidal Compounds (AID 743244; active = well fitted curve in the direction sought with a large enough effect; an effect the other way counts as inactive or inconclusive; note: potency is the fitted concentration of half-maximal effect); details: P. falciparum 3D7 stage III-V gametocytes, alamarBlue, 72 h
Procedure, shortened: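 In this qHTS viability screen, late-stage 3D7 gametocytes are incubated with compound for 72 h, then with alamarBlue for 24 h; reduced resorufin fluorescence marks killing.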

[9] = Primary qHTS for inhibitors of MERS-S pseudo-typed particle cell entry (AID 1479149); details: outcome: dose series up to 57.1 µM unless noted; note: nearly all actives have a fitted effect of over 60% in size; note: potency is the fitted concentration of half-maximal effect
[10] = target: Glutathione peroxidase 1 (Homo sapiens) (UniProt P07203); experiment: Primary qHTS Assay for Inhibitors of Recombinant Selenoprotein Glutathione Peroxidase 1 (GPX1) (AID 1845191; active = well fitted curve in the direction sought with a large enough effect; an effect the other way counts as inactive or inconclusive; note: nearly all actives have a fitted effect of over 65% in size)
Sequence of Glutathione peroxidase 1 (Homo sapiens) (P07203 whole entry, looked up): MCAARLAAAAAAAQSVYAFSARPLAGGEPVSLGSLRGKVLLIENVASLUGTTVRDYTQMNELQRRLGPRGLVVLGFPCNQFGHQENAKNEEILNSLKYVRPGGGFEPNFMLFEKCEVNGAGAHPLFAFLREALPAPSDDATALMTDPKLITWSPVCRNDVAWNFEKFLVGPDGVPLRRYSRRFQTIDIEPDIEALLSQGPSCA
Procedure, shortened: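 10 nM GPX1 + cpd, 30 min RT; start w/ 1 mM GSH, 0.5 mM cumene hydroperoxide, 0.5 mM NADPH, 100 nM GR, 0.01% BSA; buffer 50 mM Tris-HCl pH 7.5, 2 mM EDTA, 150 mM NaCl; Fl 340/450, 0 & 15 min.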

[11] = Confirmatory qHTS for activators (rescue) of SARS-CoV-2 Cytopathic Effect (CPE) (AID 1508606); note: potency is the fitted concentration of half-maximal effect; nearly all actives have a fitted effect of over 70% in size

With `Cc1cc(-n2c(=O)[nH]c(=O)n(C)c2=O)ccc1Oc1ccc(SC(F)(F)F)cc1` the Potency [1] was “inactive”, the Potency [2] was “inactive” and the Potency [3] was “inactive”.
In the case of `CCCN1C[C@H](C)[C@@H](O)[C@](C)(O)[C@@H](CC)OC(=O)[C@H](C)[C@@H](O[C@H]2C[C@@](C)(OC)[C@@H](O)[C@H](C)O2)C(C)[C@@H](O[C@@H]2O[C@H](C)C[C@H](N(C)C)[C@H]2O)[C@](C)(O)C[C@H]1C` (stereo partly specified), the Potency [1] is reported as “inactive”, the Potency [2] is reported as “inactive” and the Potency [4] is reported as 21.5 µM (active). For the same compound, the Potency [3] was “inactive”, the Potency [5] was 11.2 µM (active) and the Potency [6] was “inactive”.
For `CCCCCCCCCC(=O)OCCN1CCN(CCCN2c3ccccc3Sc3ccc(C(F)(F)F)cc32)CC1`, the Potency [1] was “inactive”, the Potency [2] was “inactive” and the Potency [3] was “inactive”.
With `CCCCCCCC(=O)N[C@H](CN1CCCC1)[C@H](O)c1ccc2c(c1)OCCO2` the Potency [1] was “inactive”, the Potency [2] was “inactive” and the Potency [3] was “inactive”.
With `COC(=O)N[C@H](C(=O)N1CCC[C@H]1c1ncc(-c2ccc(-c3ccc(-c4cnc([C@@H]5CCCN5C(=O)[C@@H](NC(=O)OC)C(C)C)[nH]4)cc3)cc2)[nH]1)C(C)C` the Potency [1] was “inactive”, the Potency [2] was “inactive” and the Potency [3] was 39.8 µM (active). The Potency [6] was 1.71 µM (active).
With `CCOC(=O)Oc1c(OC)cc(C(=O)O[C@@H]2C[C@@H]3CN4CCc5c([nH]c6cc(OC)ccc56)[C@H]4C[C@@H]3[C@H](C(=O)OC)[C@H]2OC)cc1OC` the Potency [1] was “inactive”, the Potency [2] was “inactive” and the Potency [3] was “inactive”. For the same compound, the Potency [5] was 22.4 µM (active).
In the case of `N#Cc1ccc2[nH]cc(CCCCN3CCN(c4ccc5oc(C(N)=O)cc5c4)CC3)c2c1`, the Potency [1] is reported as “inactive”, the Potency [2] is reported as “inactive” and the Potency [7] is reported as “inactive”. The Potency [3] was “inactive”.
In the case of `C=C1C(=O)O[C@H]2C3=C(C)CCC[C@]3(C)C(=O)C[C@@H]12`, the Potency [7] is reported as 10 µM (active).
In the case of `CCN(CC)CCN(Cc1ccc(-c2ccc(C(F)(F)F)cc2)cc1)C(=O)Cn1c(SCc2ccc(F)cc2)nc(=O)c2c1CCC2`, the Potency [7] is reported as 10 µM (active).
In the case of `CC[C@@H](C(=O)O)[C@@H]1O[C@@H]([C@@H](C)[C@H](O)[C@H](C)C(=O)[C@H](CC)[C@H]2O[C@]3(C=C[C@@H](O)[C@]4(CC[C@@](C)([C@H]5CC[C@](O)(CC)[C@H](C)O5)O4)O3)[C@H](C)C[C@@H]2C)[C@@H](C)C[C@@H]1C`, the Potency [8] is reported as 0.316 µM (active), the Potency [9] is reported as 0.355 µM (active) and the Potency [2] is reported as “inactive”. The Potency [5] was 0.708 µM (active).
In the case of `CC1=CC(=C(c2ccc(N)cc2)c2ccc(N)cc2)C=CC1=N`, the Potency [9] is reported as 7.08 µM (active), the Potency [3] is reported as 8.91 µM (active) and the Potency [5] is reported as 5.01 µM (active).
For `C=CC(=O)Nc1cc(Nc2nccc(-c3cn(C)c4ccccc34)n2)c(OC)cc1N(C)CCN(C)C`, the Potency [9] was 31.6 µM (active), the Potency [3] was 28.2 µM (active) and the Potency [5] was 3.16 µM (active) and 8.91 µM (active).
For `CCCCCCOc1ccc(C(=N)N(CCCC)CCCC)c2ccccc12`, the Potency [2] was 14.1 µM (active) and the Potency [7] was 10 µM (active).
With `CCCCC(=O)OCC(=O)[C@]1(O)Cc2c(O)c3c(c(O)c2[C@@H](O[C@H]2C[C@H](NC(=O)C(F)(F)F)[C@H](O)[C@H](C)O2)C1)C(=O)c1c(OC)cccc1C3=O` the Potency [8] was 7.08 µM (active), the Potency [9] was 14.1 µM (active) and the Potency [2] was “inactive”. The Potency [3] was “inactive”, the Potency [5] was 1 µM (active) and the activity change, negative = inhibition [5] was -97.5%. For the same compound, the Potency [6] was 0.961 µM (active).
In the case of `CCSc1ccc2c(c1)N(CCCN1CCN(C)CC1)c1ccccc1S2`, the Potency [2] is reported as “inactive”.
With `CC1CCCC(O)CCCCCc2cc(O)cc(O)c2C(=O)O1` (stereo unspecified) the Potency [1] was “inactive”, the Potency [2] was “inactive” and the Potency [10] was “inactive”.
With `CC(=O)Oc1cc(C)c(OC(C)=O)c2ccccc12` the Potency [2] was “inactive” and the Potency [5] was 31.6 µM (active).
In the case of `CCN1/C(=C/C=C/C=C/c2sc3ccccc3[n+]2CC)Sc2ccccc21`, the Potency [9] is reported as 11.2 µM (active).
In the case of `O=C(CCCN1CCC(n2c(=S)[nH]c3ccccc32)CC1)c1ccc(F)cc1`, the Potency [2] is reported as “inactive”.
In the case of `O=C1CSC2(CCN(CCCN3c4ccccc4Sc4ccc(Cl)cc43)CC2)N1`, the Potency [1] is reported as “inactive”, the Potency [2] is reported as “inactive” and the Potency [5] is reported as 25.1 µM (active).
For `CC(C)c1cccc2c(-c3ccccc3)cc(-c3ccc(-c4ccc(C(=O)O)cc4)[nH]3)nc12`, the Potency [7] was “inactive”.
For `CC1(C)[C@@H](O[C@H]2O[C@H](C(=O)O)[C@@H](O)[C@H](O)[C@H]2O[C@@H]2O[C@H](C(=O)O)[C@@H](O)[C@H](O)[C@H]2O)CC[C@]2(C)[C@H]3C(=O)C=C4[C@@H]5C[C@@](C)(C(=O)O)CC[C@]5(C)CC[C@@]4(C)[C@]3(C)CC[C@@H]12`, the Potency [9] was “inactive” and the Potency [2] was “inactive”.
With `C/C(=C(\CCOC(=O)c1ccccc1)SS/C(CCOC(=O)c1ccccc1)=C(/C)N(C=O)Cc1cnc(C)nc1N)N(C=O)Cc1cnc(C)nc1N` the Potency [9] was “inactive” and the Potency [3] was “inactive”.
With `FC(F)(F)C(F)(F)C(F)(F)C(F)(F)C(F)(F)F` the Potency [9] was “inactive”.
In the case of `C[C@](C#N)(COc1cc(C#N)ccc1C(F)(F)F)NC(=O)c1ccc(SC(F)(F)F)cc1`, the Potency [2] is reported as “inactive”.
With `COc1ccc2c(c1)N(C[C@H](C)CN(C)C)c1ccccc1S2` the Potency [2] was “inactive”, the Potency [7] was “inactive” and the Potency [11] was 10 µM (active). For the same compound, the Potency [5] was 11.2 µM (active).
In the case of `COc1cc2nc(N3CCC(N4CCCCC4)CC3)nc(NC3CCCCCC3)c2cc1OC`, the Potency [7] is reported as 6.31 µM (active).
For `C[C@H](Oc1cc(-c2cnn(C3CCNCC3)c2)cnc1N)c1c(Cl)ccc(F)c1Cl`, the Potency [9] was 12.6 µM (active), the Potency [2] was “inactive” and the Potency [5] was 11.2 µM (active).
In the case of `Cc1cc(/C=C/c2ccc3cc(N(C)C)ccc3[n+]2C)c(C)n1-c1ccccc1`, the Potency [9] is reported as 5.01 µM (active) and the Potency [5] is reported as 1.78 µM (active).
With `CC(C)N1CCN(c2ccc(OC[C@@H]3CO[C@@](Cn4cncn4)(c4ccc(Cl)cc4Cl)O3)cc2)CC1` the Potency [9] was “inactive” and the Potency [2] was “inactive”.
In the case of `COc1cc(N2CCC(N3CCN(C)CC3)CC2)ccc1Nc1ncc(Cl)c(Nc2ccccc2P(C)(C)=O)n1`, the Potency [2] is reported as “inactive” and the Potency [5] is reported as 8.91 µM (active).
For `COC(=O)CC[C@@H](C)C1CCC2C3CCC4C[C@H](OC(C)=O)CCC4(C)C3C[C@H](O)C21C` (stereo partly specified), the Potency [7] was “inactive”.
